The campaign covered roughly 330,000 compounds. About 1,900 (0.58%) were called active. Inconclusive results (about 4%) are left out. Not all results are given here. Entries with a potency or affinity are not part of this list. Values without a mark were called inactive. Cut-off read from the data, not from the text of the source: inconclusive = inhibition above about 70% without an active follow-up result; inactive = below that.

The results in this text go back to PubChem BioAssay AID449762 (Southern Research Specialized Biocontainment Screening …, 2010).

This assay can be described thus: M. tuberculosis growth inhibition, HTS (AID 449762).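 Note: bacterial growth assessed after seven days of incubation.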 To be noted: M. tuberculosis H37Rv growth inhibition, 7H9 media; at 25 µM; active compounds read high.
For the compound `O=C(O)C1(P(=O)(c2ccccc2)c2ccccc2)CCCC1`, the inhibition is 0.37%.

`CN(C)CCCNC(=S)N(CCCO)Cc1cc2cc3c(cc2[nH]c1=O)OCO3`: the inhibition is 4.05%.

On to `COc1ccc(C(CCN2CCN(c3ccccc3)CC2)c2c(OC)cc(OC)c3c(-c4ccccc4)cc(=O)oc23)cc1` (stereo unspecified), for which the inhibition was -5.41%.

Turning to `COc1cc(C(CCN2CCCC2)c2c(OC)cc(OC)c3c(-c4ccccc4)cc(=O)oc23)cc(OC)c1OC` (stereo unspecified), the inhibition was 56.2%.

Consider `COc1ccc(N2C(=O)NC(NS(=O)(=O)c3ccccc3)(C(F)(F)F)C2=O)cc1` (stereo unspecified), for which the inhibition is -5.61%.

In the case of `CNC(=O)COC(=O)c1cc(=O)[nH]c2ccccc12`, the inhibition is -5.4%.

On to `Cc1c2cnn(CC(=O)Nc3cccc(C(F)(F)F)c3)c(=O)c2c(C)n1Cc1ccccc1F`, for which the inhibition was -1.26%.

Regarding `O=C(CN1CCOc2ccccc21)N1CCCC1`, the inhibition is -8.18%.

For the compound `O=C(CN1C(=O)COc2ccccc21)N1CCCC1`, the inhibition was -0.99%.

On to `CC(C)c1ccc(NC2CCCN(C(=O)CCN3CCOCC3)C2)cc1` (stereo unspecified), for which the inhibition is 7.93%.

On to `O=C(Nc1nc(-c2cc(Cl)sc2Cl)cs1)c1ccccc1`, for which the inhibition was -8.95%.

In the case of `O=C(Nc1nc(-c2cc(Cl)sc2Cl)cs1)c1ccc(Br)s1`, the inhibition is 1.67%.

With `CCC1CCCCN1C(=O)c1noc(C(C)C)c1[N+](=O)[O-]` (stereo unspecified), the inhibition was 3.49%.

Turning to `CC12CC3(C)CC(C)(C1)CC(C(N)=O)(C2)C3`, the inhibition was -0.48%.

`COc1ccccc1NC(=O)CSCc1cc(=O)n2ccsc2n1`: the inhibition is 3.56%.

Regarding `Cc1ccc(C(C)C)c(OCC(O)CNC2CCCC2)c1` (stereo unspecified), the inhibition was 9.04%.

Take `CCN(CCNCC(O)COCc1ccc(Cl)cc1)c1cccc(C)c1` (stereo unspecified): the inhibition was 57%.

Take `Cc1ccc(S(=O)(=O)Cc2ccc(C(=O)NCCCN3CCN(C)CC3)o2)cc1`: the inhibition was -20.7%.

`O=C(Cn1c2ccc(F)cc2c2nc3n(c(=O)c21)CCS3)N1CCCC1`: the inhibition is -4.92%.

With `CCN(CC)S(=O)(=O)c1cccc(-c2csc(C)n2)c1`, the inhibition was -1.32%.

Take `COc1ccc(/C=N/Nc2nnc(C)n2N)cc1OC`: the inhibition was 54.6%.

In the case of `COc1cc(/C=N\Nc2nncn2N)ccc1OC(C)=O`, the inhibition was -2.67%.

With `Cc1cccc(C)c1-n1nnnc1SCSc1nnnn1-c1c(C)cccc1C`, the inhibition was -0.17%.

For the compound `Cc1ccc(C)c(N2C(=O)CC(N3CCN(Cc4ccc5c(c4)OCO5)CC3)C2=O)c1` (stereo unspecified), the inhibition was -6.64%.

Take `O=c1/c(=C\c2ccc(O)cc2)sc2nc(-c3ccccc3)c(-c3ccccc3)n12`: the inhibition is -4.61%.

On to `CCOC(=O)C1=C(C)N=c2s/c(=C\c3ccc(OCC(=O)O)cc3)c(=O)n2C1c1ccccc1` (stereo unspecified), for which the inhibition is -2.68%.

For orientation: inhibition means the relative decrease from the control value, in per cent.
